The source made the active and inactive calls. Rule for the calls: active = hit-call score of the fitted dose curve at least 0.9, where 1 is the maximum; inactive = score below 0.9.
Experiment: ATG_RORE_CIS: Attagene CIS-FACTORIAL HepG2 Assay for human RAR-related Orphan Receptor Element (RORE) (AID 2282959)
Settings: HepG2 Attagene cis-factorial RORE reporter, mRNA; actives raise or lower the signal
Method in brief: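 Readout: fluorescent reporter mRNA by RT-PCR plus capillary electrophoresis, 24 h after dosing transfected HepG2 cells. Endogenous transcription factor activity on a cis promoter element is measured. Gain or loss of signal fitted against DMSO.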
With `CC1(C)S[C@@H]2[C@H](NC(=O)[C@H](N)c3ccccc3)C(=O)N2[C@H]1C(=O)O` the outcome was “inactive”.
For `CCC(C)(CCC(C)C)C(=O)O` (configuration not stated), the outcome was “inactive”.
With `Cc1cc(C)c(S(=O)(=O)O)cc1N=Nc1cc(S(=O)(=O)O)c2ccccc2c1O` the outcome was “inactive”.
In the case of `c1cc(N(CC2CO2)CC2CO2)ccc1Cc1ccc(N(CC2CO2)CC2CO2)cc1` (configuration not stated), the outcome is reported as “inactive”.
For `O=C(O)Cc1c[nH]c2ccccc12`, the outcome was “inactive”.
For `CCCCCCCCCCC1CO1` (configuration not stated), the outcome was “inactive”.
With `NCc1ccccc1` the outcome was “inactive”.
In the case of `CCCCn1cc[n+](C)c1`, the outcome is reported as “inactive”.
For `CC(C)CC(=O)O`, the outcome was “inactive”.
In the case of `Cc1cc(O)cc(C)c1Cl`, the outcome is reported as “inactive”.
For `CC(C)n1c(/C=C/[C@@H](O)C[C@@H](O)CC(=O)O)c(-c2ccc(F)cc2)c2ccccc21`, the AC50 was 55.3 µM (active).
With `CC1=C(CC=O)C(C)(C)CCC1` the outcome was “inactive”.
In the case of `Cc1cccnc1`, the outcome is reported as “inactive”.
With `Cc1ccccc1S(N)(=O)=O` the outcome was “inactive”.
For `OCCOCCOCCOCCOCCO`, the outcome was “inactive”.
For `C1=CCC=C1`, the outcome was “inactive”.
In the case of `CN(C)CCC(c1ccc(Cl)cc1)c1ccccn1` (configuration not stated), the outcome is reported as “inactive”.
With `CN(C)CCCN1c2ccccc2CCc2ccc(Cl)cc21` the outcome was “inactive”.
For `C[C@H]1C[C@H]2[C@@H]3CCC4=CC(=O)C=C[C@]4(C)[C@@]3(F)[C@@H](O)C[C@]2(C)[C@@]1(O)C(=O)CO`, the outcome was “inactive”.
With `COC(OC)C(C)c1ccccc1` (configuration not stated) the outcome was “inactive”.
With `F[B-](F)(F)F` the outcome was “inactive”.
With `COCCCN` the outcome was “inactive”.
With `CC1=CCCC(C)(C)C12CCC(C)O2` (configuration not stated) the outcome was “inactive”.
With `CC(=O)c1nccs1` the outcome was “inactive”.
In the case of `COc1ccccc1OCC(O)CO` (configuration not stated), the outcome is reported as “inactive”.
With `OCCN(CCO)c1cccc(Cl)c1` the outcome was “inactive”.
In the case of `CC=CC(=O)O`, the outcome is reported as “inactive”.
